Screens deposited in PubChem by several laboratories.
Shown are actives, neighbours in structure and some others; about 1.5% of the full set was active somewhere.
HePTP inh: inhibitors of human HePTP phosphatase | recombinant HePTP phosphatase activity, OD absorbance | 0.64% of 110,000 active | inhibition, % at 20 µM | AID 521; in the data active = inhibition above about 50%;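 also: plate controls were vehicle for no effect and reference inhibitor for full effect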
Cdc25B block: inhibitors of human Cdc25B phosphatase; recombinant Cdc25B, OMFP fluorescence Ex485/Em525; inhibition, %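 (compounds tested at 10 µM final in the well)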; 0.1% of 65,000 active; in the data active = inhibition above about 50%
TNAP act mid DEA: activators of human TNAP at intermediate phosphate acceptor | activation factor at 20 µM | P05186 | AID 813 | purified TNAP, CDP-star luminescence, 100 mM DEA, 30 min; stronger effect = higher value; scale: 0 levamisole-inhibited, 1 vehicle-only enzyme | 64,000 tested, under 10 active;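 active = activation factor of at least 2 at 20 µM, relative to controls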
Target sequence (P05186 whole entry, looked up): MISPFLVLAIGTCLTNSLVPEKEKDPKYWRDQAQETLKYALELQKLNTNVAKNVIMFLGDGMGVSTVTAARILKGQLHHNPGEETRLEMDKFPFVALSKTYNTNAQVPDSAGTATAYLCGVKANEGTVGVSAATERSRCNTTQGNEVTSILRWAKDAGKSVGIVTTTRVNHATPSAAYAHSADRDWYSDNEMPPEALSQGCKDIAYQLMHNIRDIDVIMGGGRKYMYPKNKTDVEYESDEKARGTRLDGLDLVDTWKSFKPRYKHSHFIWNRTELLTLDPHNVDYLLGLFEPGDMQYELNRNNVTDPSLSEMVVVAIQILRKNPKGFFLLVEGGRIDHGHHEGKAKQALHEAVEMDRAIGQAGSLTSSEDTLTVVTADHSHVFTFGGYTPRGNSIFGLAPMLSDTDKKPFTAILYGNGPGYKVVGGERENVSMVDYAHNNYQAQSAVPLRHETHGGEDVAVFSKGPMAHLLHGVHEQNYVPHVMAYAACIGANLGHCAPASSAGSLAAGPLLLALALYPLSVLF
PLAP activator: human PLAP activation; P05187; purified PLAP enzyme, luminescent substrate read-out; stronger effect = higher value; activation fold at 20 µM; 1.2% of 96,000 active; AID 696; in the data active = activation fold above about 2
Hsp90 block: displaces geldanamycin probe from tumor Hsp90 | P07900 | NCI-N417 lysate Hsp90, Cy3B-geldanamycin FP displacement | inhibition, % at 30 µM | 0.35% of 64,000 active | AID 429;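 active = inhibition above 50%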;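 also: 0% = tracer plus lysate wells and 100% = tracer alone without lysate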
MKP-1 inh: inhibitors of human MKP-1 phosphatase. 0.15% of 65,000 active. inhibition, %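 (compounds tested at a single concentration somewhere between 10 and 100 µM)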. AID 374. P28562. recombinant MKP-1, OMFP hydrolysis fluorescence;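 active = inhibition above about 50%, limit read from the data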;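 also: 0% = DMSO max control wells and 100% = wells with enzyme stopped by NaOH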
Redox H2O2 0p5DTT: redox cycling H2O2 generation, Cdc25B counter-screen. shares compounds with Cdc25B block. cell-free redox cycling H2O2 generation, 0.5 mM DTT. EC50, µM. 50% of 30 active. AID 682; in the data active = EC50 below about 30 µM
Redox H2O2 1DTT: redox cycling H2O2 generation, Cdc25B counter-screen. cell-free redox cycling H2O2 generation, 1 mM DTT. EC50, µM. 30 tested, under 10 active. shares compounds with Cdc25B block. AID 683; in the data active = EC50 below about 50 µM
Redox cycler: generates H2O2 by redox cycling in DTT; shares compounds with MKP-1 inh; Redox cycling H2O2 generation, phenol red/HRP; EC50, µM; 60 tested, under 10 active; AID 672; call rule not given here
* = called active by the depositor.

Results for O=c1cc(CO)oc(CN2CCN(c3ccccc3)CC2)c1O ?
Cdc25B block: 6.3; PLAP activator: 1; Hsp90 block: -2.7; MKP-1 inh: 16.1

How did CC(=O)Nc1cc(OC(C)=O)c2nonc2c1OC(C)=O do in these assays?
HePTP inh: -4.7; Cdc25B block: 100.4*; TNAP act mid DEA: 0.9; PLAP activator: 1; Hsp90 block: 91.1*; MKP-1 inh: -17.0; Redox H2O2 0p5DTT: 3.89*; Redox H2O2 1DTT: 13.6*

Results for O=C(CSc1ccccn1)Nc1ccc2nc(SCC(=O)Nc3ccccc3F)sc2c1 ?
HePTP inh: 4.3

Results for Cc1ccc(/C=C/C2=Cc3c(sc(NC(=O)CSc4n[nH]c(N)n4)c3C#N)C(C)(C)C2)o1 ?
HePTP inh: 3.1; Cdc25B block: 33.7; TNAP act mid DEA: 0.9; PLAP activator: 1.6; Hsp90 block: -20.6; MKP-1 inh: 68.7*; Redox cycler: >50

Results for O=C1Nc2ccccc2SC(c2ccccc2)C1O (centres undefined) ?
Cdc25B block: 20.8; TNAP act mid DEA: 1; PLAP activator: 1.3; Hsp90 block: -0.1; MKP-1 inh: 57.8*; Redox cycler: >50

What do the screens show for `Cc1c(N=c2c(=O)c3ccccc3c2=O)c(=O)n(-c2ccccc2)n1C`?
HePTP inh: 15.7; Cdc25B block: 98.4*; TNAP act mid DEA: 0.9; Hsp90 block: 80.0*; MKP-1 inh: 88.2*; Redox H2O2 0p5DTT: 13.2*; Redox H2O2 1DTT: 41.4*; Redox cycler: >50

How did COC(=O)c1ccccc1NC(=O)CN1C(=O)C2CCCN2c2ncc(Cl)cc21 (centres undefined) do in these assays?
HePTP inh: 2.6; Cdc25B block: 4.7; TNAP act mid DEA: 0.9; PLAP activator: 1.6; Hsp90 block: -19.1; MKP-1 inh: 50.2*; Redox cycler: >50

How did CCc1ccccc1NC(=O)c1nn2c(c1Cl)NC(c1cccs1)CC2C(F)(F)F (centres undefined) do in these assays?
HePTP inh: -14.0

How did CCCn1cnc2cc(NCc3ccccn3)ccc21 do in these assays?
HePTP inh: 3.6; Cdc25B block: -2.6; TNAP act mid DEA: 0.9; PLAP activator: 1.3; Hsp90 block: 2.7; MKP-1 inh: 4.3

What do the screens show for `CCN(CC)c1ccc(/C=c2/sc3nc4ccccc4n3c2=O)cc1`?
HePTP inh: -0.9

How did COc1cccc2c1NC(C(=O)O)C1CC=CC21 (centres undefined) do in these assays?
Cdc25B block: 50.9*; TNAP act mid DEA: 0.8; Hsp90 block: -26.3; MKP-1 inh: 42.2; Redox H2O2 0p5DTT: >50; Redox H2O2 1DTT: >50

Results for CN(C)CCC(=O)c1cccs1 ?
HePTP inh: 11.3

Results for Cc1ccc(C2OC3(C(=O)c4ccccc4C3=O)C(c3cccc(Cl)c3)C23C(=O)c2ccccc2C3=O)cc1 (centres undefined) ?
HePTP inh: -0.8

How did N#Cc1c(NC(=O)c2ccc(Br)o2)n(-c2ccccc2)c2nc3ccccc3nc12 do in these assays?
HePTP inh: 13.8; Cdc25B block: 8.4; TNAP act mid DEA: 0.9; Hsp90 block: 43.9; MKP-1 inh: 22.7; Redox cycler: >50

What do the screens show for `O=C(CCCn1c(=O)[nH]c2cc(Cl)ccc2c1=O)NCCCN1CCCC1`?
HePTP inh: -6.9; Cdc25B block: 8.5; TNAP act mid DEA: 1; PLAP activator: 1.4; Hsp90 block: -0.2; MKP-1 inh: 13.3

How did O=C1c2ccccc2-c2onc3ccc(NCCCn4ccnc4)c1c23 do in these assays?
HePTP inh: inconclusive; Cdc25B block: 6.3; TNAP act mid DEA: 0.8; PLAP activator: 1.5; Hsp90 block: 139.9*; MKP-1 inh: 25.4; Redox cycler: >50

Results for Cc1cnn(CCC(=O)NNC(=S)Nc2ccc(F)cc2)c1 ?
PLAP activator: 2.3*

What do the screens show for `S=c1[nH]nc(-c2ccncc2)n1Cc1ccccc1`?
HePTP inh: 1.9; Cdc25B block: -17.3; TNAP act mid DEA: 0.9; PLAP activator: 2*; Hsp90 block: -5.1; MKP-1 inh: -2.0

How did S=c1[nH]c2ccc(Cl)cc2[nH]1 do in these assays?
HePTP inh: 5.7; Cdc25B block: -12.0; TNAP act mid DEA: 0.9; Hsp90 block: -1.0; MKP-1 inh: -3.4

Results for Cc1ccc2c(c1)C1C=CCC1C(C(=O)O)N2 (centres undefined) ?
HePTP inh: 102.4*; Cdc25B block: 51.4*; TNAP act mid DEA: 0.9; Hsp90 block: -24.6; MKP-1 inh: 20.0; Redox H2O2 0p5DTT: >50; Redox H2O2 1DTT: >50

Results for COc1ccc2noc3c2c1C(=O)c1ccccc1-3 ?
HePTP inh: 3.0; Cdc25B block: 96.6*; TNAP act mid DEA: 0.8; Hsp90 block: 38.8; MKP-1 inh: 79.2*; Redox H2O2 0p5DTT: 26.8*; Redox H2O2 1DTT: >50; Redox cycler: >50

How did COc1ccccc1-c1nc2s/c(=C\c3cccs3)c(=O)n2n1 do in these assays?
HePTP inh: 4.0; Cdc25B block: 0.4; TNAP act mid DEA: 0.8; PLAP activator: 1.2; Hsp90 block: -4.1; MKP-1 inh: 0.1

What do the screens show for `[O-]/[N+](=C\c1ccc(OC(F)F)cc1)c1ccccc1`?
HePTP inh: 0.7; Cdc25B block: 72.8*; TNAP act mid DEA: 0.9; PLAP activator: 1; Hsp90 block: 1.6; MKP-1 inh: 64.9*; Redox H2O2 0p5DTT: >50; Redox H2O2 1DTT: >50; Redox cycler: >50

How did COc1cc(NS(=O)(=O)c2cccc([N+](=O)[O-])c2)cc(OC)c1 do in these assays?
HePTP inh: -8.9

Results for [O-]/[N+](=C\c1ccncc1)c1ccccc1 ?
HePTP inh: 2.0; Cdc25B block: 63.9*; TNAP act mid DEA: 1; PLAP activator: 1.1; Hsp90 block: 26.1; MKP-1 inh: 64.0*; Redox H2O2 0p5DTT: >50; Redox H2O2 1DTT: >50; Redox cycler: inactive

What do the screens show for `COc1ccc(-c2cc3nc(C4CCN(C(=O)OC(C)(C)C)CC4)c(C(=O)O)cn3n2)cc1`?
HePTP inh: 4.5; Cdc25B block: -4.2; TNAP act mid DEA: 0.8; PLAP activator: 1.3; Hsp90 block: -0.1; MKP-1 inh: 64.6*; Redox cycler: >50

What do the screens show for `Cc1ccc(C)c(NC(=O)CSc2nnc(C)s2)c1`?
HePTP inh: 5.4

What do the screens show for `C/C(=N\NC(=O)c1cc(C2CC2)[nH]n1)c1ccc2ccccc2c1`?
HePTP inh: -17.0

Results for [O-]/[N+](=C/c1ccc(F)cc1)c1ccccc1 ?
HePTP inh: 0.3; Cdc25B block: 47.7; TNAP act mid DEA: 0.9; PLAP activator: 1.1; Hsp90 block: 5.8; MKP-1 inh: 82.1*; Redox cycler: >50

What do the screens show for `C=CCn1c(-c2ccccc2C)n[nH]c1=S`?
HePTP inh: 10.8

Results for Nc1cccc2cnccc12 ?
HePTP inh: -6.3; Cdc25B block: 81.3*; TNAP act mid DEA: 1; PLAP activator: 1; Hsp90 block: 63.3*; MKP-1 inh: 6.4; Redox H2O2 0p5DTT: >50; Redox H2O2 1DTT: >50

How did O=C(CCCN1C(=O)c2cccc3cccc(c23)C1=O)Nc1cccc2ccccc12 do in these assays?
HePTP inh: 5.4

How did CCC(C(=O)Nc1nc(-c2ccccc2)c(C)s1)c1ccccc1 (centres undefined) do in these assays?
HePTP inh: -1.7
